# Measured values from PubChem BioAssay (NCATS).
# Inconclusive results are not listed. A number with no mark means an inactive call. Active and inactive are the calls of the source. Calls come from the whole dose curve; as a rule, active = well fitted inhibition curve with a large enough effect; inconclusive = small, poorly fitted or top-dose-only effect; inactive = flat fitted curve, though single readings scatter. *1 amine or outer side, *2 acyl side, *3 side chain or, on linkers, in order; H or OH if unused. Where a SMILES comes first, the peptide text is derived from it. [ ]: non-standard residue; d: D form. The star is where a group is joined. ξ: configuration not given here. X9 = CCC(C)(N*)C(=O)C1CC[C@@H](C(=O)N[C@@H](Cc2ccccc2)C(=O)NCC(=O)O)N1; X8 = O=C([C@@H]1CC(O)CN1[*:1])[*:2]; aIle = CC[C@@H](C)[C@H](N)C(=O)O; Thr(3ξ) = CC(O)[C@H](N)C(=O)O; ξIva = CCC(C)(N)C(=O)O; Aib = CC(C)(N)C(=O)O
# Assay: P-glycoprotein substrates identified in KB-8-5-11 adenocarcinoma cell line, qHTS therapeutic library screen (AID 1346987); note: nearly all actives have a fitted effect of over 65% in size
# Conditions: KB-8-5-11 (P-gp overexpressing) viability, CellTiter-Glo, 72 h; series mostly up to 44.5 µM; activity change, negative = cytotoxicity: at the top concentration
# Summary of the method: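 Luminescence from CellTiter-Glo, read 5 min after addition, quantified survival of KB-8-5-11 (P-gp-overexpressing) cells exposed to compounds for 72 h. AC50 was derived from concentration-response curves.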
# % is set by controls: 0 for no effect and ±100 for the full control effect.
SMILES,"activity change, negative = cytotoxicity",outcome
COc1cn(-c2ccc(-n3cccn3)cc2F)nc(-c2ccnn2-c2ccccc2)c1=O,-12.7%,–
O=C(/C=C/c1ccc(O)c(O)c1)O[C@@H]1[C@@H](O)[C@H](OC2CCCCC2O)O[C@H](CO)[C@H]1O (stereo partly drawn),–,inactive [at 17.3 µM]
CC1(C)CC2C3=CCC4[C@@]5(C)CC[C@H](OC6OCC(O)C(OC7OC(CO)C(O)C(O)C7O)C6O)C(C)(C)C5CC[C@@]4(C)[C@]3(C)C[C@H](O)[C@@]2(CO)[C@H](OC(=O)c2ccccc2)C1 (stereo partly drawn),-4.21% [at 9.29 µM],–
COc1ccc(-n2c(SCC#N)nc3sc4c(c3c2=O)CCCC4)cc1,7.68%,–
C=C(CCO)C(=O)OCC1OCC(OC(=O)C(=C)CCO[C@@H]2O[C@H](CO)[C@@H](O)[C@H](O)[C@H]2O)C(O)C1O (stereo partly drawn),2.76% [at 17.3 µM],–
CC1(C)CC(NC(=O)C(=O)Nc2ccc(Cl)cc2)CC(C)(C)N1,4.78%,–
O=C(O)Cc1cn([C@@H]2OC[C@@H](O[C@@H]3O[C@H](CO)[C@@H](O)[C@H](O)[C@H]3O)[C@H](O)[C@H]2O[C@@H]2O[C@H](CO)[C@@H](O)[C@H](O)[C@H]2O)c2ccccc12,–,inactive [at 17.3 µM]
C[C@@H]1C[C@@H](O)[C@@]2(CO)C(CO)=CCC[C@@H]2[C@@]12C[C@@H](c1ccoc1)OC2=O,–,inactive
O=C(/C=C/c1ccc(O)cc1)O[C@@H]1C[C@@](O)(C(=O)O)C[C@@H](O)[C@@H]1O,–,inactive
CC1CC(=O)[C@]2(O)C(C(=O)OCCc3ccc(O)c(O)c3)=CO[C@@H](O[C@@H]3O[C@H](CO)[C@@H](O)[C@H](O)[C@H]3O)[C@H]12 (stereo partly drawn),–,inactive [at 17.3 µM]
COc1cc2c(cc1OC)N1C(=O)C[C@@]34C=CC[N@+]5([O-])CC[C@H]2[C@H](CC3)[C@@]145,8.24%,–
CC1(C)CC[C@]2(C(=O)O[C@@H]3O[C@H](CO)[C@@H](O)[C@H](O)[C@H]3O)CC[C@]3(C)C(=CCC4[C@@]5(C)C[C@H](O)[C@H](O[C@@H]6OC[C@@H](O)[C@H](O)[C@H]6O)[C@@](C)(CO)C5CC[C@]43C)C2C1 (stereo partly drawn),–,inactive [at 9.29 µM]
CC[C@@H]1[C@H]2CCCCN3C(=O)C[C@H]([C@@H]4[C@H]1OC(=O)[C@H]4C)[C@@H]23,6.73%,–
CCOC(=O)COc1ccc2c(c1)C[C@@H](NC[C@H](O)c1cccc(Cl)c1)CC2,4.51%,–
CC(=O)OC1C(O)C(C)(O)C(/C=C/C(=O)O)C2(C)CCCC(C)(C)C12 (stereo not drawn),–,inactive
C=C(CCO)C(=O)OCC1OCC(OC(=O)C(=C)CCO[C@@H]2O[C@H](COC(=O)C(=C)CCO[C@@H]3O[C@H](CO)[C@@H](O)[C@H](O)[C@H]3O)[C@@H](O)[C@H](O)[C@H]2O)C(O)C1O (stereo partly drawn),9.54% [at 17.3 µM],–
O=C(/C=C/c1ccc(O)c(O)c1)OC[C@H]1O[C@@H](OC2CCCCC2O)[C@H](O)[C@@H](O)[C@@H]1O (stereo partly drawn),–,inactive [at 17.3 µM]
CC(C)[C@](O)(c1ccc2cc(OC(F)F)c(OC(F)F)cc2c1)c1cn[nH]n1,-10.2%,–
COc1cc(/C=C/C(=O)O[C@@H]2C[C@@](O)(C(=O)O)C[C@@H](O)[C@@H]2O)ccc1O,1.07%,–

SMILES,"activity change, negative = cytotoxicity",outcome
CC(=O)C1CCC(=O)N1Cc1ccccc1 (stereo not drawn),4.45%,–
CC(C)(OC1OC(CO)C(O)C(O)C1O)C1CCC(O)(CO)C2CC(=O)C(C)(O)C2C1 (stereo not drawn),–,inactive [at 17.3 µM]
CC1OC(O[C@@H]2[C@@H](O)[C@H](OC(=O)[C@]34CCC(C)(C)C[C@H]3C3=CCC5[C@@]6(C)CC[C@H](O[C@@H]7O[C@H](C(=O)O)[C@@H](O)[C@H](O[C@@H]8OC[C@@H](O)[C@H](O)[C@H]8O)[C@H]7O[C@@H]7O[C@H](CO)[C@H](O)[C@H](O)[C@H]7O)[C@@](C)(C=O)C6CC[C@@]5(C)[C@]3(C)C[C@H]4O)O[C@H](C)[C@@H]2OC2OC(C)C(OC3OCC(O)C(O)C3O)C(O)C2O)C(O)C(O)C1O (stereo partly drawn),–,inactive [at 9.29 µM]
Nc1nc(COC(=O)c2ccc([N+](=O)[O-])cc2)nc(Nc2ccccc2)n1,3.62%,–
CCCO[C@@H]1O[C@H](CO)[C@@H](O)[C@H](O)[C@H]1O[C@@H]1OC[C@@H](O)[C@H](O)[C@H]1O,7.6%,–
CNC(C)C(=O)NC(C(=O)N1CCCC1C(=O)Nc1cccc2ncccc12)C(C)C (stereo not drawn),–,inactive
N[C@@H](CCNCc1ccc(Cl)cc1)C(=O)N1CCCCC1,9.84%,–
COc1cc([C@H]2OC[C@](O)(Cc3ccc(O[C@@H]4O[C@H](CO)[C@@H](O)[C@H](O)[C@H]4O)c(OC)c3)[C@@H]2CO)ccc1O,1.08% [at 17.3 µM],–
CC1=C2C(=O)C=C(CO[C@@H]3O[C@H](CO)[C@@H](O)[C@H](O)[C@H]3O)[C@@H]2[C@H]2OC(=O)[C@H](C)[C@@H]2CC1,4.62% [at 17.3 µM],–
C=C1CC23CC1CCC2C12OC(=O)C(C)(C(O)CC1O)C2C3C(=O)O (stereo not drawn),6.23%,–
C/C=C(\C)C(=O)OC1C(C)C2(O)C3C=C(C)C(=O)C3CC(CO)=CC2C2C(C)(C)C12OC(C)=O (stereo not drawn),-29.7% [at 17.3 µM],–
COC(=O)C1=COC(O[C@@H]2O[C@H](CO)[C@@H](O)[C@H](O)[C@H]2O)C2C(C)C(=O)CC12 (stereo partly drawn),–,inactive
C=CC(C)(O)CCC1C(C)(O)CCC2C(C)(C)CCCC21C (stereo not drawn),-4.2%,–
COc1ccc(OC2OC(CO[C@@H]3O[C@@H](C)[C@H](O)[C@@H](O)[C@H]3O)C(O)C(O)C2O)cc1OC (stereo partly drawn),8.07% [at 17.3 µM],–
CNc1nc(Cc2ccccc2)nc2c1CCNC[C@@H]2C,-17.2%,–
CC(=O)OCC1OC(OC2COC(OC3COC(OC4C(OC5C(CO)OC(OC6CCC7(C)C(CCC8(C)C7CC=C7C9CC(C)(C)CCC9(C(=O)OC9OC(CO)C(O)C(O)C9OC9OCC(OC%10OCC(O)(CO)C%10O)C(O)C9O)C(O)CC78C)C6(C)C)C(O)C5O)OCC(O)C4O)C(O)C3O)C(O)C2O)C(OC(=O)/C=C/c2ccccc2)C(O)C1OC(C)=O (stereo not drawn),0.531% [at 5.11 µM],–
C[C@@H]1C[C@@H](O)[C@@]23CO[C@]2(CO)CCC[C@@H]3[C@@]12C[C@@H](c1ccoc1)OC2=O,–,inactive
CC[C@@H](C)[C@H](NC(=O)C(C)(C)NC(=O)[C@H](CCC(N)=O)NC(=O)C(C)(CC)NC(=O)[C@H](Cc1c[nH]c2ccccc12)NC(C)=O)C(=O)N[C@H](C(=O)NC(C)(C)C(=O)N[C@@H](CC(C)C)C(=O)NC(C)(C)C(=O)N1CCC[C@H]1C(=O)N[C@@H](CCC(N)=O)C(=O)NC(C)(C)C(=O)N1CC(O)C[C@H]1C(=O)NC(C)(CC)C(=O)C1CC[C@@H](C(=O)N[C@@H](Cc2ccccc2)C(=O)NCC(=O)O)N1)C(C)O (stereo partly drawn) (Ac-W[ξIva]Q[Aib][aIle][Thr(3ξ)][Aib]L[Aib]PQ[Aib][X8]-X9),-19% [at 5.11 µM],–
COc1cc(C(C)=O)ccc1O[C@@H]1O[C@H](CO[C@@H]2OC[C@@H](O)[C@H](O)[C@H]2O)[C@@H](O)[C@H](O)[C@H]1O,7.86% [at 17.3 µM],–
